The text below walks through data of the supplement of paper PMC6411743.

Compound in the test: Nc1nc2c(ncn2[C@@H]2O[C@H](COP(=O)(O)OP(=O)(O)OP(=O)(O)O)[C@@H](O)[C@H]2O)c(=O)[nH]1 [guanosine triphosphate]
The test can be described thus: NP40-soluble protein abundance relative to vehicle (solubility fold change) (ratio); higher = more soluble protein in presence of GTP. As for the experimental part:
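Solubility proteome profiling in Jurkat crude lysate. Lysate was treated with Mg-GTP (0.1-10 mM) for 10 min at room temperature and 3 min at 37 °C, then solubilised with 0.8% NP40 and benzonase, followed by ultracentrifugation. Proteins were quantified by TMT10 LC-MS/MS; the value is the NP40-soluble abundance relative to the NP40-processed vehicle, from 3 independent experiments.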

± gives the standard deviation of the averaged measurements. The full data set covers some 5,400 targets. This sample favours those with the largest changes.

Sequence of UniProt Q99590 (Q99590 whole entry, one chain of several): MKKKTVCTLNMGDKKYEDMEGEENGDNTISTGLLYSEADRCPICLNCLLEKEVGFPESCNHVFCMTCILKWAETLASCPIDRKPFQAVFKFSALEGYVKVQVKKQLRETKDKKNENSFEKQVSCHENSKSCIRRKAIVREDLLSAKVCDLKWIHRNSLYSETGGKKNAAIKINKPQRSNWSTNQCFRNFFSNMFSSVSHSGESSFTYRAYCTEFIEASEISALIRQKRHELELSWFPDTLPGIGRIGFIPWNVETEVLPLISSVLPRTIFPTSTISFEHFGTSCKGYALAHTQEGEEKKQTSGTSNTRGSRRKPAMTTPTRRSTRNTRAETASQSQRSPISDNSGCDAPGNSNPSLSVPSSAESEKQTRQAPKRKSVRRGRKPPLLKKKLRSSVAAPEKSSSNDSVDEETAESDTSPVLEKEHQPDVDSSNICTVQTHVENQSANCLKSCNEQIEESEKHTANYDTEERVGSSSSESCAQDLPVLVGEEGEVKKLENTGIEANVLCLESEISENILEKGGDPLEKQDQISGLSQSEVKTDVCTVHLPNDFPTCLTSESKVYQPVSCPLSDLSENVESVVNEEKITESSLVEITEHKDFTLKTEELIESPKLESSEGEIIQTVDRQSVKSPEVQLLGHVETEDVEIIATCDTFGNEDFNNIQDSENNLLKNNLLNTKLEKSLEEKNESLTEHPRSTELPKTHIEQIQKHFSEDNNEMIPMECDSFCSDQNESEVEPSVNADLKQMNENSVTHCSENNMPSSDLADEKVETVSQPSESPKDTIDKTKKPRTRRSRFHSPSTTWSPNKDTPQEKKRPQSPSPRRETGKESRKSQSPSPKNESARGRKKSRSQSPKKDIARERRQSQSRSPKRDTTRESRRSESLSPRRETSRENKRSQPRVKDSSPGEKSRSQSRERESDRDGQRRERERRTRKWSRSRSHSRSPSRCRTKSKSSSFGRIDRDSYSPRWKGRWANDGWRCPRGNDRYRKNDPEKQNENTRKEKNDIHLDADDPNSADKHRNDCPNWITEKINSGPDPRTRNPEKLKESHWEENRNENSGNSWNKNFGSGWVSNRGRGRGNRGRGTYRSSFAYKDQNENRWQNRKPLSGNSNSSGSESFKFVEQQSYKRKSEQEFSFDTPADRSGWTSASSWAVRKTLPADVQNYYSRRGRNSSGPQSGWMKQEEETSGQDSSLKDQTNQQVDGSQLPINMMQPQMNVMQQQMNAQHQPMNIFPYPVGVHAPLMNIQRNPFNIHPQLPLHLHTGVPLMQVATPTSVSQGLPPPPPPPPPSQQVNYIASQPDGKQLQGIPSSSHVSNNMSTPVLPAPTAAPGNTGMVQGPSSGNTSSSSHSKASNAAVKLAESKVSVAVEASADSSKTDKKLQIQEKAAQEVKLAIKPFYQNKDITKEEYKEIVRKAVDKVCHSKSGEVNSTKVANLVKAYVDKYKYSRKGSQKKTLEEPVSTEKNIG
Sequence of UniProt O14730 (O14730 whole entry, one chain of several): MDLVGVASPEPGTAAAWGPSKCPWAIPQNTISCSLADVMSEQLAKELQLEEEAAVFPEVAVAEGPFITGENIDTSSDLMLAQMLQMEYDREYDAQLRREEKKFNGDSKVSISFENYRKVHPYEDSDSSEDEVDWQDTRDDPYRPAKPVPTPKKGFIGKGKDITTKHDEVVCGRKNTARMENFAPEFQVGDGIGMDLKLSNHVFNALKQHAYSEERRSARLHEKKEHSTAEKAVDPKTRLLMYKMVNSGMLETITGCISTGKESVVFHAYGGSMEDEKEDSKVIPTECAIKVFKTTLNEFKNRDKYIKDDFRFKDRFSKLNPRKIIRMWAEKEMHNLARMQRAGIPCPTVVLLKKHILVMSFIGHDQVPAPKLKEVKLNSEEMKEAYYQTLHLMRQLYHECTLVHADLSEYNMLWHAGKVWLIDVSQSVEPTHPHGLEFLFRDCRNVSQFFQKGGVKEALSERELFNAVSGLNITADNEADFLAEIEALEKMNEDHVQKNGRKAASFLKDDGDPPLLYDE
Sequence of UniProt Q14141 (Q14141 whole entry, one chain of several): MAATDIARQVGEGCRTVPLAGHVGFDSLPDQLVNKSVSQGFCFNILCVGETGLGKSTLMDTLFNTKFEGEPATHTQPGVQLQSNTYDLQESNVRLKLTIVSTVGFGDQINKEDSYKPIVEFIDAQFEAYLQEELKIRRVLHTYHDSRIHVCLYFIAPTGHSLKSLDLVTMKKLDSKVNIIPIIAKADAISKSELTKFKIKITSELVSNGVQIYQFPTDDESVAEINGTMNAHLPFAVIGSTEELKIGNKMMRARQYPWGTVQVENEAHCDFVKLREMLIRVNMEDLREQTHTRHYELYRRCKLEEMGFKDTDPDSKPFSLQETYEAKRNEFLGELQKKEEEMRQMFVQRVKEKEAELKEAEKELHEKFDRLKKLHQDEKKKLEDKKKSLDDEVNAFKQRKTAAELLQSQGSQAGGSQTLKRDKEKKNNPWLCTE
Sequence of UniProt Q9UM22 (Q9UM22 whole entry, one chain of several): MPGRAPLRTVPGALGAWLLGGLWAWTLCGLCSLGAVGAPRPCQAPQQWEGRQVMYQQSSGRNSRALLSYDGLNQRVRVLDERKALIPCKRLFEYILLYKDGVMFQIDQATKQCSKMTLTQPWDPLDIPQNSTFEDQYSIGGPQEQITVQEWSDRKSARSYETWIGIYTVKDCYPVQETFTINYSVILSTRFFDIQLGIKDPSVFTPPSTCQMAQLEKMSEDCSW
Sequence of UniProt Q9Y483 (Q9Y483 whole entry, one chain of several): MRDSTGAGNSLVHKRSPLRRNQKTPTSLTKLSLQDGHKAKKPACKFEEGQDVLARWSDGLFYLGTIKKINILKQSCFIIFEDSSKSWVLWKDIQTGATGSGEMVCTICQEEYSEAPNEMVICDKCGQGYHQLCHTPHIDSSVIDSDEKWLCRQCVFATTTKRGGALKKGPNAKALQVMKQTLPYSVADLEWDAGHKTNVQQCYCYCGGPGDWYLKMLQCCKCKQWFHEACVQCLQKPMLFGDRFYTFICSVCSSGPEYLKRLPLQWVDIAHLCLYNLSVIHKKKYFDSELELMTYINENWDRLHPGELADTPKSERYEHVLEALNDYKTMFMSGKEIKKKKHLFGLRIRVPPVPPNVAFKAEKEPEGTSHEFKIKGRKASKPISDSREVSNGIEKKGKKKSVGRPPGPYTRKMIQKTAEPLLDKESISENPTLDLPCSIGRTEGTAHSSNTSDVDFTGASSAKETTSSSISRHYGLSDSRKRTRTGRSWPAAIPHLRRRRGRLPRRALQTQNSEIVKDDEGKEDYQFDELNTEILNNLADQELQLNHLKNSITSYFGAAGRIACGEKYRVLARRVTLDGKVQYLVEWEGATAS

Take D6RIH7|Q9UM22 (UniProt Q9UM22): the NP40-soluble protein abundance runs as follows: (concentration: 0.1mM) 0.918 ± 0.11; (concentration: 0.5mM) 0.931 ± 0.14; (concentration: 1mM) 0.91 ± 0.12; (concentration: 2mM) 0.896 ± 0.13; (concentration: 4mM) 0.902 ± 0.12; (concentration: 6mM) 0.908 ± 0.13. The NP40-soluble protein abundance is, setting by setting: (concentration: 8mM) 0.88 ± 0.085; (concentration: 10mM) 0.889 ± 0.11.
On to “B4DZG1|Q9Y483|Q9Y483-3|Q96G26|Q9Y483-2|Q9Y483-4 (UniProt Q9Y483)”, for which the NP40-soluble protein abundance was 1.11 ± 0.061 (concentration: 0.1mM); 1.09 ± 0.032 (concentration: 0.5mM); 1.16 ± 0.044 (concentration: 1mM); 1.26 ± 0.074 (concentration: 2mM); 1.4 ± 0.068 (concentration: 4mM); 1.45 ± 0.095 (concentration: 6mM). Moreover, the NP40-soluble protein abundance is 1.64 ± 0.2 (concentration: 8mM) and 1.78 ± 0.18 (concentration: 10mM).
In the case of F8VXG7|Q99590|Q99590-2 (UniProt Q99590), the NP40-soluble protein abundance is, setting by setting: (concentration: 0.1mM) 1.02 ± 0.064; (concentration: 0.5mM) 1.13 ± 0.03; (concentration: 1mM) 1.22 ± 0.025; (concentration: 2mM) 1.26 ± 0.058; (concentration: 4mM) 1.3 ± 0.042; (concentration: 6mM) 1.31 ± 0.031. In addition, the NP40-soluble protein abundance amounted to 1.4 ± 0.1 (concentration: 8mM) and 1.42 ± 0.12 (concentration: 10mM).
For the target B4E1Q4|O14730|O14730-2 (UniProt O14730), the NP40-soluble protein abundance runs as follows: (concentration: 0.1mM) 0.965 ± 0.1; (concentration: 0.5mM) 1.03 ± 0.063; (concentration: 1mM) 0.949 ± 0.081; (concentration: 2mM) 0.921 ± 0.073; (concentration: 4mM) 0.806 ± 0.037; (concentration: 6mM) 0.77 ± 0.041. Moreover, the NP40-soluble protein abundance (concentration: 8mM) came to 0.747 ± 0.08 and the NP40-soluble protein abundance (concentration: 10mM) turned out to be 0.704 ± 0.041.
Turning to “B1AMS2|Q14141|Q14141-2|Q14141-4 (UniProt Q14141)”, the NP40-soluble protein abundance is, setting by setting: (concentration: 0.1mM) 1.03 ± 0.053; (concentration: 0.5mM) 0.998 ± 0.011; (concentration: 1mM) 0.968 ± 0.062; (concentration: 2mM) 0.9155 ± 0.0055; (concentration: 4mM) 0.941 ± 0.054; (concentration: 6mM) 0.921 ± 0.016. Further, the NP40-soluble protein abundance is, setting by setting: (concentration: 8mM) 0.941 ± 0.1; (concentration: 10mM) 0.857 ± 0.013.
